Test results from PubChem BioAssay (NCATS).
Activity calls are given as the source filed them. Entries that show only a call come without a potency. Calls come from the whole dose curve; as a rule, active = well fitted inhibition curve with a large enough effect; inconclusive = small, poorly fitted or top-dose-only effect; inactive = flat fitted curve, though single readings scatter.

The compounds below were run against Luciferin 4-monooxygenase (Photinus pyralis) (UniProt P08659) (assay: Primary firefly luciferase (FLuc) qHTS assay for identification of artifact compounds. (AID 1845220; note: nearly all actives have a fitted effect of over 60% in size)). Conditions: purified firefly luciferase, luminescence, 5 min; series mostly up to 54.1 µM.
How it was run: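 FLuc 10 nM; luciferin 10 uM; ATP 10 uM; Tris-acetate pH 7.6, Mg-acetate 10 mM; 15 min RT preincubation; 5 min reaction; luminescence.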

SMILES | Potency | activity change, negative = inhibition
C[C@@H]1CC[C@]2(C(=O)O)CC[C@]3(C)C(=CCC4[C@@]5(C)C[C@@H](O)[C@H](O)[C@@](C)(CO)C5CC[C@]43C)C2[C@H]1C (stereo partly specified) | inactive | –
CC1(C)CC[C@]2(C(=O)O[C@@H]3O[C@H](CO)[C@@H](O)[C@H](O)[C@H]3O)CC[C@]3(C)C(=CCC4[C@@]5(C)CC[C@H](O[C@@H]6O[C@H](C(=O)O)[C@@H](O)[C@H](O)[C@H]6OC6OC(CO)C(O)C(O)C6O)C(C)(C)C5CC[C@]43C)[C@@H]2C1 (stereo partly specified) | – | 1.1% [at 11.6 µM] (inactive)
CN(C)C(=O)C(O)C(Cc1ccccc1)NC(=O)c1cc2cc(Cl)ccc2[nH]1 (stereo unspecified) | inactive | –
CC1=CC2=C(C)C(=O)[C@](C)(O)[C@H](O)C2=CO1 | inactive | –
Nc1nc(COC(=O)c2ccc([N+](=O)[O-])cc2)nc(Nc2ccccc2)n1 | inactive | –
CC(C)C(O)(CO)CCO[C@@H]1O[C@H](CO[C@H]2OC[C@](O)(CO)[C@H]2O)[C@@H](O)[C@H](O)[C@H]1O (stereo partly specified) | inactive | –
CC1OC(O[C@@H]2[C@@H](O)[C@H](OC(=O)[C@]34CCC(C)(C)C[C@H]3C3=CCC5[C@@]6(C)CC[C@H](O[C@@H]7O[C@H](C(=O)O)[C@@H](O)[C@H](O[C@@H]8OC[C@@H](O)[C@H](O)[C@H]8O)[C@H]7O[C@@H]7O[C@H](CO)[C@H](O)[C@H](O)[C@H]7O)[C@@](C)(C=O)C6CC[C@@]5(C)[C@]3(C)C[C@H]4O)O[C@H](C)[C@@H]2OC2OC(C)C(OC3OCC(O)C(O)C3O)C(O)C2O)C(O)C(O)C1O (stereo partly specified) | – | 1.64% [at 11.6 µM] (inactive)
C=C1C(OC(C)=O)C(=O)C2C(C)(C)C(O)CCC2(C)C1CC(OC(C)=O)/C(C)=C/COC(C)=O (stereo unspecified) | inactive | –
NC(=O)[C@H](Cc1ccccc1)NC(=O)[C@H](CCCN=C(N)N)NC(=O)C12CC3CC(CC(C3)C1)C2 | – | 0.126% [at 11.6 µM] (inactive)
C=C1CC23CC1CCC2C12OC(=O)C(C)(C(O)C(O)C1O)C2C3C(=O)O (stereo unspecified) | inactive | –
C/C=C/C(=O)OC1/C=C/C(O)C(OC(C)=O)CCC(=O)OC1C (stereo unspecified) | inactive | –
CCC(C)C(N)C(=O)NCCN1CCOCC1 (stereo unspecified) | inactive | –
O=C(/C=C/c1ccc(O)c(O)c1)O[C@H]1[C@@H]2C=CO[C@@H](O[C@@H]3O[C@H](CO)[C@@H](O)[C@H](O)[C@H]3O)[C@@H]2[C@@]2(CO)O[C@@H]12 | inactive | –
COc1c(C)c(OCC=C(C)C)cc2c1COC2=O | inactive | –
C=C1CC[C@H]2[C@@](C)(CCC(OC3OC(CO)C(O)C(O)C3O)[C@@]2(C)CO)C1C(=O)CC1=CCOC1=O (stereo partly specified) | inactive | –
CC(=O)O[C@@H]1[C@@H](O)[C@H](C)O[C@@H](O[C@H]2[C@@H]3C=CO[C@@H](O[C@@H]4O[C@H](CO)[C@@H](O)[C@H](O)[C@H]4OC(C)=O)[C@@H]3[C@@]3(CO)O[C@@H]23)[C@@H]1OC(=O)/C=C/c1ccc(O)cc1 | inactive | –
COC(=O)c1[nH]c(=O)c2ccccc2c1-c1ccc[nH]1 | inactive | –
CC(C/C=C/C(C)(C)O)C1CCC(C)(O)C(O)C1 (stereo unspecified) | inactive | –
COc1ccc(/C=C/C(N)=O)cc1OC | inactive | –
COC(=O)C1(C)CCCC2(C)c3ccc(C(C)C)cc3C(O)C(O)C12 (stereo unspecified) | inactive | –
CCCCNc1nc(N)c2[nH]c(=O)n(Cc3ccc(OCCN(C)C)nc3)c2n1 | inactive | –
